# Active and inactive are the calls of the source. Rule for the calls: active = hit-call score of the fitted dose curve at least 0.9, where 1 is the maximum; inactive = score below 0.9.
# Assay: ATG_FoxO_CIS: Attagene CIS-FACTORIAL HepG2 Assay for human Forkhead box O (FoxO) (AID 2282943)
# Conditions: HepG2 Attagene cis-reporter, FoxO element, mRNA; actives raise or lower the signal
# Protocol: ATG_CIS is a cell-based, multiplexed-readout assay that uses HepG2, a human liver cell line, with measurements taken at 24 hours after chemical dosing in a 24-well plate.ATG_FoxO_CIS is one of 52 assay component(s) measured or calculated from the ATG_CIS assay. It is designed to make measurements of mRNA induction, a form of inducible reporter, as detected with fluorescence intensity signals by Reverse transcription polymerase chain reaction (RT-PCR) and Capillary electrophoresis technology.Data from the assay component ATG_FoxO_CIS was analyzed into 1 assay endpoint. This assay endpoint, ATG_FoxO_CIS, was analyzed with bidirectional fitting relative to DMSO as the negative control and baseline of activity. Using a type of inducible reporter, measures of mRNA for gain or loss-of-signal activity can be used to understand the reporter gene at the transcription factor-level as they relate to the gene FOXO1 and FOXO3. Furthermore, this assay endpoint can be referred to as a primary readout, because this assay has produced multiple assay endpoints where this one serves a reporter gene function. To generalize the intended target to other relatable targets, this assay endpoint is annotated to the dna binding intended target family, where the subfamily is forkhead box protein.
# Human liver HepG2 cells are transiently transfected with multiple reporter transcription units (MRTUs) in 6-well plates using FuGene 6 reagent (Roche; 3 ml FuGene/1 mg DNA). The MRTU constructs are regulated by a cis-regulating element (promoter). […] A major difference between the CIS and TRANS system is that in CIS activities of endogenous TFs are measured, whereas the TRANS assay evaluates changes in activities of exogenous, chimeric NR-Gal4 proteins. […] At the end of 24 hour incubation, total RNA was isolated using TriZol reagent (Invitrogen). The isolated RNA is then reverse-transcribed using oligo(dT) primer and Mo-MLV reverse transcriptase (Invitrogen) with DNAse I (Ambion) treatment for 30 min. The one-tenth of the produced cDNA was amplified by PCR using Taq DNA polymerase (Invitrogen) and two reporter sequence-specific primers. The PCR products were fluorescently labeled by primer extension with 6-arboxyfluorescein (6-FAM) 5'-labeled reporter sequence-specific primer (2 min at 95 C, 20 s at 68 C and 10 min at 72 C) and these products were digested with 5U of HpaI (New England Biolabs) for 2h at 37 C. The fragments were purified using Qiaquick PCR columns (Qiagen), analyzed on an ABI 3130xL genetic analyzer (Applied Biosystems) with peak positions identified by using a set of X-rhodamine (ROX)-labeled MapMarker1000 molecular weight standards (BioVentures). The raw capillary electrophoresis data was processed using Attagraph software (Attagene).
SMILES,outcome,AC50
BrCc1cccc(Oc2ccccc2)c1,inactive,
O=C(c1ccccc1)C(O)c1ccccc1 (stereo not given),inactive,
CC1CCC(C(C)C)C(O)C1 (stereo not given),inactive,
CCOc1ccccc1O,inactive,
OCC#CCO,inactive,
CCCCCCCC/C=C\CCCCCCCC(=O)OCC,inactive,
C=C1C[C@]23C[C@@]1(O)CC[C@H]2[C@@]12C=C[C@H](O)[C@@](C)(C(=O)O1)[C@H]2[C@@H]3C(=O)O,inactive,
CC(=O)Nc1ccc(C(=O)CCl)cc1,inactive,
CCCCCCCC(=O)OCC(O)CO (stereo not given),inactive,
C/C=C(\C)C(=O)OCCc1ccccc1,inactive,
CCCCCCCCCCCCN1CCCCCC1=O,inactive,
Cc1ccc(S(=O)(=O)Oc2ccc(N=Nc3ccc(-c4ccc(N=Nc5c(O)ccc6cc(S(=O)(=O)O)cc(S(=O)(=O)O)c56)c(C)c4)cc3C)cc2)cc1,inactive,
CN1C(=O)c2ccccc2C1=O,inactive,
CC(C)(C)C1=CC(=O)C(C(C)(C)C)=CC1=O,,50 µM (active)
c1ccc(CN(Cc2ccccc2)Cc2ccccc2)cc1,inactive,
O=C1c2ccccc2C(=O)c2c(O)ccc(O)c21,inactive,
COc1ccc(CCN2CCC(Nc3nc4ccccc4n3Cc3ccc(F)cc3)CC2)cc1,inactive,
O=Cc1ccccc1S(=O)(=O)O,inactive,
COCCOC(=O)c1ccccc1C(=O)OCCOC,inactive,
C=CC(=O)OCCC#N,,100 µM (active)

SMILES,outcome,AC50
[Cl][Au]([Cl])[Cl],inactive,
Cc1cc(C)nc(NS(=O)(=O)c2ccc(N)cc2)n1,inactive,
Nc1ccc2cc(S(=O)(=O)O)cc(O)c2c1N=Nc1ccccc1C(F)(F)F,inactive,
OCCCCC(O)CO (stereo not given),inactive,
CCCCOCC,inactive,
CCCCOC(=O)CCCCCCCC(=O)OCCCC,inactive,
C[Si]1(C)O[Si](C)(C)O[Si](C)(C)O1,inactive,
CCCCC1(COC(=O)CCC(=O)O)C(=O)N(c2ccccc2)N(c2ccccc2)C1=O,inactive,
CCc1ncc(C)[nH]1,inactive,
CCO/C=C1\N=C(c2ccccc2)OC1=O,inactive,
CC1CC(O)CC(C)(C)C1 (stereo not given),inactive,
O=C(Nc1ccc([N+](=O)[O-])cc1)Nc1ccc([N+](=O)[O-])cc1 (tested in a mixture with another compound),inactive,
Cc1cc(S(=O)(=O)O)ccc1N=Nc1c(O)ccc2ccccc12,inactive,
Nc1c(S(=O)(=O)O)cc(Br)c2c1C(=O)c1ccccc1C2=O,inactive,
C=C1CC[C@H](O)C/C1=C/C=C1\CCC[C@]2(C)[C@@H]([C@H](C)/C=C/[C@H](C)C(C)C)CC[C@@H]12,inactive,
O=C(O)COCC(=O)O,inactive,
CC1=C(Br)C(=O)C(Br)=C/C1=C(/c1ccccc1S(=O)(=O)O)c1cc(Br)c(O)c(Br)c1C,inactive,
CCCCCCCCCCCC(=O)OCC(O)CO (stereo not given),inactive,
Nc1ccn([C@H]2CS[C@@H](CO)O2)c(=O)n1,inactive,
CCc1cc(C(C)(C)C)c(O)c(C(C)(C)C)c1,inactive,

# Reference: PubChem BioAssay (EPA / NIEHS)
